Screening data (PubChem)
DAX1 inh-1: inhibitors of DAX1 repression of SF-1 activated StAR promoter. 370,000 tested, 1.1% active. HEK293T StAR-luciferase reporter, SF-1/DAX-1 repression relief. inhibition, % at 6.8 µM. AID 652010;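 active means inhibition above the mean over all tested compounds plus 3 SD, cut at about 3.6% in these data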;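 further: 0% = DAX-1 cells with DMSO and 100% = cells lacking DAX-1 with DMSO; higher inhibition means more luminescence from relief of DAX-1 repression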
ssDAF-12 act: activates DAF-12 receptor from parasite S. stercoralis | HEK293 ssDAF-12/GRIP1 lit1-tk-luc reporter, luminescence; % of 3 µM dafachronic acid response | activation, % at 6.8 µM | 370,000 tested, 1% active;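 active means activation above the mean over all tested compounds plus 3 SD, cut at about 0.9% in these data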;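 further: 0% = DMSO-only wells and 100% = 3 µM delta7-dafachronic acid wells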
hcDAF-12 act: activates DAF-12 receptor from parasite H. contortus | HEK293 hcDAF-12 lit1-tk-luc reporter, luminescence; 0% DMSO, 100% Δ7-dafachronic acid | activation, % at 6.8 µM | 370,000 tested, 1.4% active;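 active means activation above the mean of all tested compounds plus 3 SD, cut at about 5.5% in these data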;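 further: 100% = response to 3 µM Δ7-dafachronic acid high control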
FXN GAA850 act: increases GAA850 frataxin promoter reporter activity | HEK293 lucGAA850 FXN promoter luciferase reporter, 24 h; percent of 10 µM SAHA response | activation, % at 6 µM | 360,000 tested, 0.56% active;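 active means activation above the average of all compounds screened plus 3 SD, cutoff fixed separately per campaign, cut at about 7.5% in these data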;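 further: 0% = DMSO wells and 100% = 10 µM SAHA wells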
hgDAF-12 ag: activates the H. glycines DAF-12 receptor ligand-binding domain | HEK293 GAL4-hgDAF12 UAS-luciferase reporter, agonist luminescence; normalized to butyrate control | activation, % at 6.8 µM | 370,000 tested, 1.8% active;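 active means activation above a cutoff set at the mean of all screened compounds plus 3 SD, cut at about 10% in these data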;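 further: 0% = DMSO wells and 100% = sodium butyrate wells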
DAX1 inh-2: NR0B1 (DAX1) inhibition; P51843; HEK293 Gal4-DAX1 luciferase reporter, luminescence; inhibition, % at 6.75 µM; 340,000 tested, 0.99% active; AID 504766;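 active means inhibition above the mean over all tested compounds plus 3 SD, cut at about 4.2% in these data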;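 further: 0% = DAX1-transfected cells with DMSO and 100% = empty-vector control cells with DMSO; inhibition shows as a rise in luminescence from relieved DAX1 repression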
hgDAF12 ag: confirmation of H. glycines DAF-12 agonists | shares compounds with hgDAF-12 ag | HEK293 GAL4-hgDAF12 luciferase reporter, agonist mode; percent of butyrate response | activation, % at 6.8 µM | 3,300 tested, 80% active | AID 743050;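 active means mean activation over triplicate wells above the hit cutoff derived from the earlier primary screen, cut at about 11% in these data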;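 further: 0% = DMSO low control and 100% = 2 mM sodium butyrate high control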
LXR ag 2: activates human LXR-beta, counter-screen for DAF-12 agonists; AID 743051; activation, % at 6.8 µM; HEK293 Gal4-LXR luciferase reporter, 24 h; 3,300 tested, under 10 active; shares compounds with hgDAF-12 ag;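 active means mean activation of the triplicate above a set limit carried over from the primary screen, none filed active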
Target sequence (P55055 whole entry, looked up, the tested form may be a part): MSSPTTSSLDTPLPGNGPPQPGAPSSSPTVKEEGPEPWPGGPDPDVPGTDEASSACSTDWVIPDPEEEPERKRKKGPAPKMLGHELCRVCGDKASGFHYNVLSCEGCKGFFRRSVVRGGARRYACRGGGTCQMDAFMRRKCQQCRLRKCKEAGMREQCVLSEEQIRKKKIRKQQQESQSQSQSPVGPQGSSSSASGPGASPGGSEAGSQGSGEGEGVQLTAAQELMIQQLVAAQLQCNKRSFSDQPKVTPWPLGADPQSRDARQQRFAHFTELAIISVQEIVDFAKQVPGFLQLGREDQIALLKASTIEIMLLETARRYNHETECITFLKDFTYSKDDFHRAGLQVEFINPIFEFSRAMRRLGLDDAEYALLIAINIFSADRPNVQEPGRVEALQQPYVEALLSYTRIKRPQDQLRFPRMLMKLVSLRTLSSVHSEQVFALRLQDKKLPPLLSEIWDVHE
* hit, by the source's call. Most compounds without a hit are left out; they make up all but 4.5% or so of the library.

For N#CCCN(Cc1ccccc1)C(=O)CCC(=O)c1ccc(F)cc1 the results were DAX1 inh-1 0, ssDAF-12 act -1, hcDAF-12 act -1, FXN GAA850 act -1, hgDAF-12 ag 0 and DAX1 inh-2 0.
Screening Cc1ccc(/C=C\c2nccc3c2[nH]c2ccccc23)cc1 returned DAX1 inh-1 4.5*, ssDAF-12 act 1, hcDAF-12 act 4, FXN GAA850 act 6, hgDAF-12 ag 15*, DAX1 inh-2 2, hgDAF12 ag 8 and LXR ag 2 0.
For C/C(O)=C(\C#N)c1nc2ccccc2[nH]1 the results were DAX1 inh-1 0, ssDAF-12 act -1, hcDAF-12 act -2, FXN GAA850 act 0, hgDAF-12 ag 0 and DAX1 inh-2 -1.
Cc1cc(C(=O)NC2=NCCS2)cs1 was read as DAX1 inh-1 3, ssDAF-12 act 0, hcDAF-12 act 5, FXN GAA850 act 1, hgDAF-12 ag 17*, DAX1 inh-2 0, hgDAF12 ag 15* and LXR ag 2 1.
`Cc1ccc(OCc2nc3ccccc3[nH]2)cc1` gave DAX1 inh-1 4.2*, ssDAF-12 act 0, hcDAF-12 act 6.0*, FXN GAA850 act 2, hgDAF-12 ag 16*, DAX1 inh-2 0, hgDAF12 ag 13* and LXR ag 2 1.
Screening O=C(Cc1ccccc1[N+](=O)[O-])N1CCOCC1 returned DAX1 inh-1 0, ssDAF-12 act -1, hcDAF-12 act 0, FXN GAA850 act 1, hgDAF-12 ag 1 and DAX1 inh-2 1.
Cc1ccccc1-c1nc2ccccc2[nH]1 was read as DAX1 inh-1 2, ssDAF-12 act -1, hcDAF-12 act 1, FXN GAA850 act 4, hgDAF-12 ag 9 and DAX1 inh-2 2.
COc1ccc(OC)c(S(=O)(=O)Nc2ccc(C(=O)Nc3cc(C)on3)cc2)c1 was read as DAX1 inh-1 -1, ssDAF-12 act -1, hcDAF-12 act 0, hgDAF-12 ag 16*, hgDAF12 ag 0 and LXR ag 2 0.
Screening N#C/C(=N/Nc1ccccc1F)C(=N)N1CCOCC1 returned DAX1 inh-1 1, ssDAF-12 act -1, hcDAF-12 act 0, FXN GAA850 act 1, hgDAF-12 ag 3 and DAX1 inh-2 0.
Screening Cc1cccc(S(=O)(=O)Nc2ccc(-c3nc4ccc(C)cc4s3)cc2)c1 returned DAX1 inh-1 4.2*, ssDAF-12 act 0, hcDAF-12 act 5, FXN GAA850 act 6, hgDAF-12 ag 22*, DAX1 inh-2 3, hgDAF12 ag 21* and LXR ag 2 1.
C/C(=N\NC(=O)c1ccn[nH]1)c1cn(C)nc1C was read as DAX1 inh-1 2, ssDAF-12 act 1.3*, hcDAF-12 act 3, FXN GAA850 act 7, hgDAF-12 ag 15*, DAX1 inh-2 2, hgDAF12 ag 10 and LXR ag 2 0.
`CCn1c(C)nc2cc(C(=O)N/N=C/c3ccc(OC)c(O)c3)ccc21` gave DAX1 inh-1 0, ssDAF-12 act -1, hcDAF-12 act -1, FXN GAA850 act 2, hgDAF-12 ag -4 and DAX1 inh-2 0.
CCNC(=S)Nc1ccc(-c2nc3ccccc3[nH]2)cc1 was read as DAX1 inh-1 4.4*, ssDAF-12 act -1, hcDAF-12 act 2, FXN GAA850 act 2, hgDAF-12 ag 14*, DAX1 inh-2 4, hgDAF12 ag 17* and LXR ag 2 1.
`O=C(CCCN1C(=O)C(c2ccccc2)Oc2cccnc21)Nc1ccccc1Cl` (stereo not given) gave DAX1 inh-1 2, ssDAF-12 act -1, hcDAF-12 act -2, FXN GAA850 act 2, hgDAF-12 ag -4 and DAX1 inh-2 0.
`FC(F)(F)c1cnc2c(-c3ccccc3)n[nH]c2c1` gave DAX1 inh-1 1, ssDAF-12 act 0, hcDAF-12 act 4, FXN GAA850 act 7, hgDAF-12 ag 14*, hgDAF12 ag 7 and LXR ag 2 0.
`CC(C)Cc1ccc(/C=C/C(=O)N2CCCCC2)cc1` gave DAX1 inh-1 4.5*, ssDAF-12 act 0, hcDAF-12 act 3, FXN GAA850 act 5, hgDAF-12 ag 16*, DAX1 inh-2 3, hgDAF12 ag 14* and LXR ag 2 0.
Screening CS(=O)(=O)c1ccc2nc(NC(=O)Nc3ccccc3F)sc2c1 returned DAX1 inh-1 3, ssDAF-12 act 0, hcDAF-12 act 2, FXN GAA850 act 8, hgDAF-12 ag 15*, DAX1 inh-2 7.3*, hgDAF12 ag 27* and LXR ag 2 1.
`Nc1ccccc1NC(=O)NC(=O)c1ccccc1` gave DAX1 inh-1 2, ssDAF-12 act 2.0*, hcDAF-12 act 1, FXN GAA850 act 4, hgDAF-12 ag 16*, DAX1 inh-2 4.6*, hgDAF12 ag 16* and LXR ag 2 0.
`CCN(CC)S(=O)(=O)c1ccc2c(c1)nc(SCC(=O)N(C)C1CCS(=O)(=O)C1)n2CC` (stereo not given) gave DAX1 inh-1 0, ssDAF-12 act -1, hcDAF-12 act 0, FXN GAA850 act 2, hgDAF-12 ag -1 and DAX1 inh-2 -1.
For O=C(Nc1nc2ccc(Br)cc2s1)c1ccco1 the results were DAX1 inh-1 3, ssDAF-12 act 1, hcDAF-12 act 6.1*, FXN GAA850 act 1, hgDAF-12 ag 13*, DAX1 inh-2 1, hgDAF12 ag 17* and LXR ag 2 1.
Screening Cc1ccc(N2C(=O)CC(c3c[nH]c4ccccc34)C2=O)cc1 (stereo not given) returned DAX1 inh-1 0, ssDAF-12 act -1, hcDAF-12 act 0, FXN GAA850 act 0, hgDAF-12 ag 2 and DAX1 inh-2 1.
Screening CC1=C(C)CC(C(=O)NCc2ccc3c(c2)OCO3)C(C(=O)O)C1 (stereo not given) returned DAX1 inh-1 0, ssDAF-12 act -1, hcDAF-12 act -2, FXN GAA850 act 2, hgDAF-12 ag 0 and DAX1 inh-2 0.
Screening CCOC(=O)c1ccccc1NC(=O)C1CCCO1 (stereo not given) returned DAX1 inh-1 0, ssDAF-12 act -1, hcDAF-12 act 1, FXN GAA850 act 1, hgDAF-12 ag -1 and DAX1 inh-2 2.
For N/C(=N\OC(=O)c1ccc(Cl)c([N+](=O)[O-])c1)c1ccccn1 the results were DAX1 inh-1 -1, ssDAF-12 act -1, hcDAF-12 act -1, FXN GAA850 act 1, hgDAF-12 ag 0 and DAX1 inh-2 0.
